Source: PubChem BioAssay (NCI)
This is part of a sample that, as a whole, favours compounds with a hit. Of some 79,000 tested, about 15% had one in any assay. Unmarked numbers belong to inactive results. Active and inactive are the calls of the source. Rule as the data show it: active = growth inhibition above about 70%; inactive = the rest.

Test: NCI Yeast Anticancer Drug Screen. Data for the sgs1 mgt1 strain (AID 161);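 also: 0% = growth of cultures given vehicle only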
Conditions: S. cerevisiae sgs1 mgt1 strain, at 50.0 µM, active compounds read high
Procedure, shortened: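 Yeast cells carrying a defined DNA-repair defect were exposed to test compounds. Growth inhibition was measured relative to vehicle-treated controls.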

| Structure (SMILES) | growth inhibition |
| --- | --- |
| Cc1ccc(/C=C2\CCCC(CN3CCCCC3)C2=O)cc1 (centres undefined) | 87.8% (active) |
| Oc1ccc(CCCCCc2ccc(O)cc2)cc1 | 99.7% (active) |
| COC(=O)c1ccccc1CC(Cc1ccc2c(c1)CCC2)C(=O)OC (centres undefined) | 29.6% |
| CN=C1NS(=O)(=O)c2ccccc21 | 3.4% |
| CCCCC/C(=C/C=C/c1ccc(Cl)cc1)CN(C)C | 99.7% (active) |
| O=S(=O)(O)c1ccc2c(c1)C1C(C3C2C2(Cl)C(Cl)=C(Cl)C3(Cl)C2(Cl)Cl)C2(Cl)C(Cl)=C(Cl)C1(Cl)C2(Cl)Cl (centres undefined) | 81% (active) |
| Cc1ccc(S(=O)(=O)N/N=C/c2oc(-c3cccc([N+](=O)[O-])c3)c(-c3cccc([N+](=O)[O-])c3)c2[N+](=O)[O-])cc1 | 92.1% (active) |
| CCN(CC)C(C)(C)C(=O)/C=C/c1ccc(Cl)cc1 | 24.9% |
| Fc1ccc(NC(=S)SCc2ccc(Cl)c(Cl)c2)c(F)c1 | 99.2% (active) |
| CC[C@@]1(OP(=O)(O)O)C(=O)OCc2c1cc1n(c2=O)Cc2cc3ccccc3nc2-1 | 80.7% (active) |
| CC(C)C1=CC2=CCC3C(C)(C(=O)O)CCCC3(C)C2CC1 (centres undefined) (tested in a mixture with another compound) | 75.5% (active) |
| C=CCSc1nc2ccccc2c(=O)n1Cc1ccco1 | 22.4% |
| COC(=O)c1c(C)cccc1C1CN=NC12Cc1ccc(C)c(C)c1C2=O (centres undefined) | 68.5% |
| CC(=O)N=C1N(/C=C2\C(=O)Oc3ccccc3C2=O)C(=O)/C(=C/c2cccc(Cl)c2Cl)N1C | 28.2% |
